The supplement of paper PMC11732987, “Enantioselective OTUD7B fragment discovery through chemoproteomics screening and high-throughput optimisation” (Communications Chemistry, 2025)

Experiments:
Assay in all cases: log2 ratio of Biotin-Ahx-Ub-VS probe labelling (fragment/DMSO); higher = less target engagement (more negative = stronger competition), active = hit call of the paper (q ≤ 0.05, log2 ratio ≤ -1)
Conditions in all cases: compound concentration: 200 uM; treatment time: 3 h
USP19 = target: T1, USP19 (UniProt O94966)
T1 sequence (whole entry): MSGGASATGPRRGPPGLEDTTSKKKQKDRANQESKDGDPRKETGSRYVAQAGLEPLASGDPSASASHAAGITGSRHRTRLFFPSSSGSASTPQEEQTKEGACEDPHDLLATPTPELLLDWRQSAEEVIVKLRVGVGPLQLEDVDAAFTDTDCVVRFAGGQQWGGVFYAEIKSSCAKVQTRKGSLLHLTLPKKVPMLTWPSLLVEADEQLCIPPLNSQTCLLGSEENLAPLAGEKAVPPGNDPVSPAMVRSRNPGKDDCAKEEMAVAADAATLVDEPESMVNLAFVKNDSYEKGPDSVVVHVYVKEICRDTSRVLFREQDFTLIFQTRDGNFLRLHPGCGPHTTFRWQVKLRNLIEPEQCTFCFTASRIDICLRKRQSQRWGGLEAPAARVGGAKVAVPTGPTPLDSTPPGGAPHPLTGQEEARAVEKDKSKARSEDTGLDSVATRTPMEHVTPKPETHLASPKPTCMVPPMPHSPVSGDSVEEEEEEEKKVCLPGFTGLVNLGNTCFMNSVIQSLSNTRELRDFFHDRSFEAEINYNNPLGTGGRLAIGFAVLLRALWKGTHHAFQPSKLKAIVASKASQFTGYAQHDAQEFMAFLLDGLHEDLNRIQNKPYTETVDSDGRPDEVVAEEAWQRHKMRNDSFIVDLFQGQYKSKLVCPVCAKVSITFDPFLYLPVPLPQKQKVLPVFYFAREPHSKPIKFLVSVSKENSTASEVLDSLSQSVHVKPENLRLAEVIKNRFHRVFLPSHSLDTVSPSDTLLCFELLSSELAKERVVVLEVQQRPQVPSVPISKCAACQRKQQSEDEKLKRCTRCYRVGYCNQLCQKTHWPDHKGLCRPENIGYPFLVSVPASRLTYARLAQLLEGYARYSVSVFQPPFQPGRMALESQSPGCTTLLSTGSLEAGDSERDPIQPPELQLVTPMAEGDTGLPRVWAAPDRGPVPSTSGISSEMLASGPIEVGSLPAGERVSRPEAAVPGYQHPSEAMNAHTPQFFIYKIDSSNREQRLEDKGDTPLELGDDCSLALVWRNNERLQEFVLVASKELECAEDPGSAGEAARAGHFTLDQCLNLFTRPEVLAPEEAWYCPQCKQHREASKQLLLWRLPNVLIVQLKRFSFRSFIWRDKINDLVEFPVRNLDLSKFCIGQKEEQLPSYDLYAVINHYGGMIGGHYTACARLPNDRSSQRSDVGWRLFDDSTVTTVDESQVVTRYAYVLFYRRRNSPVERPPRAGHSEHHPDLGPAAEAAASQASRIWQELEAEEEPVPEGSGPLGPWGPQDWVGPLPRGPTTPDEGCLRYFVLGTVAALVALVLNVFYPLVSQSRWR
Procedure, shortened: (§1)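 Each value is an average log2 ratio of fragment to vehicle, tested by unpaired t-test. The underlying Spectronaut label-free quantities were global-median-normalised, and only proteins with ≥2 unique peptides were included. Triplicate HEK293T lysate samples (495 µg) were exposed to fragment at 200 µM or vehicle for 3 h, then to Biotin-Ahx-Ub-VS at 0.5 µM final for 1 h, before NeutrAvidin enrichment of labelled DUBs, LysC and trypsin digestion, and diaPASEF LC-MS/MS.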

USP22 = target: T2, USP22 (UniProt Q9UPT9)
T2 sequence (whole entry): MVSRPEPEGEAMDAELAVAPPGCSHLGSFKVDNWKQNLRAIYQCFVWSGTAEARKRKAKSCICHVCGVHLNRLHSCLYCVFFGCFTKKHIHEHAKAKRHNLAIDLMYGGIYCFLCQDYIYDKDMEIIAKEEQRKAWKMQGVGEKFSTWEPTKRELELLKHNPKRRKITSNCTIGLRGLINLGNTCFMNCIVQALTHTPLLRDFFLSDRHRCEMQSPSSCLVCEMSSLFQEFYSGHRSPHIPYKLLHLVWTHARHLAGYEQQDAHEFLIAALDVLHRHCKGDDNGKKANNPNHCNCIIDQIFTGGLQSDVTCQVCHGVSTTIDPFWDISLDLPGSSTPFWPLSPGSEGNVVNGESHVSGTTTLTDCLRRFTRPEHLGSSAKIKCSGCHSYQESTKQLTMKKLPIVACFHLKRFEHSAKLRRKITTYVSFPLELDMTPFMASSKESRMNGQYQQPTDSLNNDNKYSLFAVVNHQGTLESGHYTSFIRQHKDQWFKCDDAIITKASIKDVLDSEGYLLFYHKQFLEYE
Procedure, shortened: as §1

USP24 = USP24 (UniProt Q9UPU5)
Procedure, shortened: as §1

USP25 = target: T3, USP25 (UniProt Q9UHP3)
T3 sequence (whole entry): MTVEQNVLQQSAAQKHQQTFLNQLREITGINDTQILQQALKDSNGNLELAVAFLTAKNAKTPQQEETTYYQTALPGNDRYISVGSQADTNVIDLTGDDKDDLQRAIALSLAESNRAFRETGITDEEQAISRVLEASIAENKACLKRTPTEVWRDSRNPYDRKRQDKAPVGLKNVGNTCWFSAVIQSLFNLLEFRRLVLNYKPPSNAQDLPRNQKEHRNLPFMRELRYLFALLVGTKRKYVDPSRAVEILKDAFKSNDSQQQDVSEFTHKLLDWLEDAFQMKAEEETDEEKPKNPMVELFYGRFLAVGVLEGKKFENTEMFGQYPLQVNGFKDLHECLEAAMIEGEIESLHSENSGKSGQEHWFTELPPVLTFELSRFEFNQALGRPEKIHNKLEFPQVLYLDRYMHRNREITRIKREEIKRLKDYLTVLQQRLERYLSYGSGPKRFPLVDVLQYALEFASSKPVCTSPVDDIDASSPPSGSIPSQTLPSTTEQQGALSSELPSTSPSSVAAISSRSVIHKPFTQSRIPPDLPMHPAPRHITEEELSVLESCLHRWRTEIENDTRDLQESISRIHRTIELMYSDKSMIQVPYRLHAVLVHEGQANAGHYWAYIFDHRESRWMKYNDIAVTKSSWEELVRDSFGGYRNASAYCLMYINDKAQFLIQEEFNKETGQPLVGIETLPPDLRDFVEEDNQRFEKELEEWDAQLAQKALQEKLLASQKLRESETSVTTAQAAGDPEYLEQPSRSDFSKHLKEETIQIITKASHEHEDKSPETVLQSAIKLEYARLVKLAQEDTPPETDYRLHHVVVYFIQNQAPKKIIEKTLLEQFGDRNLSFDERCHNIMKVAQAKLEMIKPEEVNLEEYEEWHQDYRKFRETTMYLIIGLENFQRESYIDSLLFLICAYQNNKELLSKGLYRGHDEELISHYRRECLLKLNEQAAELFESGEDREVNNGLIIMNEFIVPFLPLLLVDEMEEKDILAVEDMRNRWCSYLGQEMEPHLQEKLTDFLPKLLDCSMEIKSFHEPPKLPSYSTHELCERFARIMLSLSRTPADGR
Procedure, shortened: as §1

USP28 = target: T4, USP28 (UniProt Q96RU2)
T4 sequence (whole entry): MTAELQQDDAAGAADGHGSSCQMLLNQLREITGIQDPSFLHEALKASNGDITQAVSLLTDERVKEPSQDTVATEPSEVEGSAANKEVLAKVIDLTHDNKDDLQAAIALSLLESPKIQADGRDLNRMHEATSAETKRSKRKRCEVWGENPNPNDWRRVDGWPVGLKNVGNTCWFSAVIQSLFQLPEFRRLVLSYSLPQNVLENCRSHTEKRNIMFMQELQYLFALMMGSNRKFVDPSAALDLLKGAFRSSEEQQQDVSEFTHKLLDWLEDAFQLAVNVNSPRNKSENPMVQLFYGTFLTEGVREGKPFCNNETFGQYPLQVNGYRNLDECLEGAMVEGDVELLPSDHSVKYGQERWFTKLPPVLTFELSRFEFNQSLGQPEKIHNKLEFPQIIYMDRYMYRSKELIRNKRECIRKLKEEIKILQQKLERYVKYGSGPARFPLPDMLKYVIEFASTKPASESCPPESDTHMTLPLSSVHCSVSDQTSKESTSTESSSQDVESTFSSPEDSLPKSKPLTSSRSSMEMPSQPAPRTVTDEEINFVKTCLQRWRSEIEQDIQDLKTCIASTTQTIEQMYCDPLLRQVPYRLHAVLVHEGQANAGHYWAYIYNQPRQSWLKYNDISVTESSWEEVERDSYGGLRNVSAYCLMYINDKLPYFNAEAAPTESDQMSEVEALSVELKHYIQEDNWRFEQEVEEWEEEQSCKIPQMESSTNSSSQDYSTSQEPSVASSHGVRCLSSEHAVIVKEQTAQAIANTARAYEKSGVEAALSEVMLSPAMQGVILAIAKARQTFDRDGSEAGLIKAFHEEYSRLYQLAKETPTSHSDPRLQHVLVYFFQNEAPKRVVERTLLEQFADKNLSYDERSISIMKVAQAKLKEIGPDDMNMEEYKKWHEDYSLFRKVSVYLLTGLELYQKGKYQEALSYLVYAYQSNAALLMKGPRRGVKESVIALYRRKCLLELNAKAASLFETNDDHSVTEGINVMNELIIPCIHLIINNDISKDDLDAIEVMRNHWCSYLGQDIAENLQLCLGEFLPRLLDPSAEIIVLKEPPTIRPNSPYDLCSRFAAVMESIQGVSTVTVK
Procedure, shortened: as §1

Measured: log2 ratio of Biotin-Ahx-Ub-VS probe labelling

Chain of USP24 (Q9UPU5 whole entry): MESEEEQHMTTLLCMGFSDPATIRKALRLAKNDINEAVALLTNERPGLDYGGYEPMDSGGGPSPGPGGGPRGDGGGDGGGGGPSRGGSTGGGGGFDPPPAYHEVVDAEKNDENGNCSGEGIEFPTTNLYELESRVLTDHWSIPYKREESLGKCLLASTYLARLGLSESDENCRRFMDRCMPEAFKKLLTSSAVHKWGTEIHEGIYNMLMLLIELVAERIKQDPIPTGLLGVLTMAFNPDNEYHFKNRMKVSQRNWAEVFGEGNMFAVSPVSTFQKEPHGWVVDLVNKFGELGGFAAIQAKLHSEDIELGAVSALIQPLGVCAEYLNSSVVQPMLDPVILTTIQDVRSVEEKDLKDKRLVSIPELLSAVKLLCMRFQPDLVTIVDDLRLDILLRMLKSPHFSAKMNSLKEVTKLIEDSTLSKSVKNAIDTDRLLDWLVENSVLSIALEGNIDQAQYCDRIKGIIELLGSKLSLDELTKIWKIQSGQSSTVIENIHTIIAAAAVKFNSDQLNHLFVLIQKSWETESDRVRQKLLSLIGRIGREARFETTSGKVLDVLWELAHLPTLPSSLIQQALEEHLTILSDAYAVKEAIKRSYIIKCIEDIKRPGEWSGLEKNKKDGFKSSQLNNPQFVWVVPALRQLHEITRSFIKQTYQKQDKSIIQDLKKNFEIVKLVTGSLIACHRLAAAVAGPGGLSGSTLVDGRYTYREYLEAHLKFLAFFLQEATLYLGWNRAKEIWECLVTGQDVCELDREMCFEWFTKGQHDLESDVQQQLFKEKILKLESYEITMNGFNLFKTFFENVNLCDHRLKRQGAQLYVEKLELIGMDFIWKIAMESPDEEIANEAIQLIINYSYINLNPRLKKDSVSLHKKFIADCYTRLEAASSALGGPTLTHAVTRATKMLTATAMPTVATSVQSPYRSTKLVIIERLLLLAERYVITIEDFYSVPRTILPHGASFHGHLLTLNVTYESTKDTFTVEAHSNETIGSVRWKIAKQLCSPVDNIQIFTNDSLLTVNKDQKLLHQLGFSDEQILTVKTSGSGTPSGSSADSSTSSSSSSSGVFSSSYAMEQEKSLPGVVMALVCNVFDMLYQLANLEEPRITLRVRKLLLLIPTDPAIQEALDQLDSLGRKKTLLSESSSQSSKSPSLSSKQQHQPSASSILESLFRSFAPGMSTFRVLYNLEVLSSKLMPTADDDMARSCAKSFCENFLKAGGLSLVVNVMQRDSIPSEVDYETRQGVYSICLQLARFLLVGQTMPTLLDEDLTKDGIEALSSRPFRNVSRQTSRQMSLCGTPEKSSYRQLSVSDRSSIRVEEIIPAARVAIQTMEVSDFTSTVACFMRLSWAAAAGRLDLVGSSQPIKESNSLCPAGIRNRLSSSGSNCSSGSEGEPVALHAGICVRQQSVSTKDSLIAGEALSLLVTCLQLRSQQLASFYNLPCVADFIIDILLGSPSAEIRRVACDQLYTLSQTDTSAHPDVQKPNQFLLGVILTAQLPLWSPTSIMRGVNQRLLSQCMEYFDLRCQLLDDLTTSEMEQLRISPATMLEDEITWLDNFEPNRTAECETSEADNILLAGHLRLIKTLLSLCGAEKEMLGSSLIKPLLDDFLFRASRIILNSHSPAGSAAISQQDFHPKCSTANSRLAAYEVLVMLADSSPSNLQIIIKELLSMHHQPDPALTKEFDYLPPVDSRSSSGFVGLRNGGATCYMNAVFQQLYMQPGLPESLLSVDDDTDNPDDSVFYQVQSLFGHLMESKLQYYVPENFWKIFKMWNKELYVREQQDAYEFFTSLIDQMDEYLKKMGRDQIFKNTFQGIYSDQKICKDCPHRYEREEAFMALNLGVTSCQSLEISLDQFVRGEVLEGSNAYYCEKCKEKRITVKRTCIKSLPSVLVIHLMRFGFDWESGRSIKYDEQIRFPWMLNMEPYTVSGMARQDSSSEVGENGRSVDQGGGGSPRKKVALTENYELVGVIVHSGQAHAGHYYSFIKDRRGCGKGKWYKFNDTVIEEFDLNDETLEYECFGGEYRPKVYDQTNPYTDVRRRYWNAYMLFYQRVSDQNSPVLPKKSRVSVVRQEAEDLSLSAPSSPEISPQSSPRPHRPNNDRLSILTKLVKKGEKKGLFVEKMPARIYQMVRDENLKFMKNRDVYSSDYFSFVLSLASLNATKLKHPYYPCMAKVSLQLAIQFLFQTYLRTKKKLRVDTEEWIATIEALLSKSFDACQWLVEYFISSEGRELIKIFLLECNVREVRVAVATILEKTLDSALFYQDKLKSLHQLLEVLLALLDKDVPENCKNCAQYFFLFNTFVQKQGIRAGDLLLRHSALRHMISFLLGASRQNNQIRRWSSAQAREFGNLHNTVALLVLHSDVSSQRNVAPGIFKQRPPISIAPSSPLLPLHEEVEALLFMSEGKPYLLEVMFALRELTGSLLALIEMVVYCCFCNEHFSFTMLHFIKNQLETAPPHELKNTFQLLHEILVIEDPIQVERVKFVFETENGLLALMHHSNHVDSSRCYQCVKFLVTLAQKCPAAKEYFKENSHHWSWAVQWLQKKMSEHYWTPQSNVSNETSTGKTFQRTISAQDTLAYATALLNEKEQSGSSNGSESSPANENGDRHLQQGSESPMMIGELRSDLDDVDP

CC(NC(=O)CCl)c1cccc2ccccc12 (stereo not given)
inactive: USP19 -0.242 | USP22 -0.925 | USP24 -0.343 | USP25 -0.33 | USP28 -0.501
